Active and inactive are the calls of the source. Rule for the calls: active = hit-call score of the fitted dose curve at least 0.9, where 1 is the maximum; inactive = score below 0.9.
Experiment: ATG_MRE_CIS: Attagene CIS-FACTORIAL HepG2 Assay for human Metal Responsive Element (MRE) (AID 2282954)
Details: HepG2 MRE cis-reporter transcription, Attagene multiplex; actives raise or lower the signal
Experimental: ATG_CIS is a cell-based, multiplexed-readout assay that uses HepG2, a human liver cell line, with measurements taken at 24 hours after chemical dosing in a 24-well plate.ATG_MRE_CIS is one of 52 assay component(s) measured or calculated from the ATG_CIS assay. It is designed to make measurements of mRNA induction, a form of inducible reporter, as detected with fluorescence intensity signals by Reverse transcription polymerase chain reaction (RT-PCR) and Capillary electrophoresis technology.Data from the assay component ATG_MRE_CIS was analyzed into 1 assay endpoint. This assay endpoint, ATG_MRE_CIS, was analyzed with bidirectional fitting relative to DMSO as the negative control and baseline of activity. Using a type of inducible reporter, measures of mRNA for gain or loss-of-signal activity can be used to understand the reporter gene at the transcription factor-level as they relate to the gene MTF1. Furthermore, this assay endpoint can be referred to as a primary readout, because this assay has produced multiple assay endpoints where this one serves a reporter gene function. To generalize the intended target to other relatable targets, this assay endpoint is annotated to the dna binding intended target family, where the subfamily is zinc finger.
Human liver HepG2 cells are transiently transfected with multiple reporter transcription units (MRTUs) in 6-well plates using FuGene 6 reagent (Roche; 3 ml FuGene/1 mg DNA). The MRTU constructs are regulated by a cis-regulating element (promoter). […] A major difference between the CIS and TRANS system is that in CIS activities of endogenous TFs are measured, whereas the TRANS assay evaluates changes in activities of exogenous, chimeric NR-Gal4 proteins. […] At the end of 24 hour incubation, total RNA was isolated using TriZol reagent (Invitrogen). The isolated RNA is then reverse-transcribed using oligo(dT) primer and Mo-MLV reverse transcriptase (Invitrogen) with DNAse I (Ambion) treatment for 30 min. The one-tenth of the produced cDNA was amplified by PCR using Taq DNA polymerase (Invitrogen) and two reporter sequence-specific primers. The PCR products were fluorescently labeled by primer extension with 6-arboxyfluorescein (6-FAM) 5'-labeled reporter sequence-specific primer (2 min at 95 C, 20 s at 68 C and 10 min at 72 C) and these products were digested with 5U of HpaI (New England Biolabs) for 2h at 37 C. The fragments were purified using Qiaquick PCR columns (Qiagen), analyzed on an ABI 3130xL genetic analyzer (Applied Biosystems) with peak positions identified by using a set of X-rhodamine (ROX)-labeled MapMarker1000 molecular weight standards (BioVentures). The raw capillary electrophoresis data was processed using Attagraph software (Attagene).

Row | SMILES | outcome | AC50
1 | Cn1c(=O)c2c(ncn2C)n(C)c1=O | inactive | –
2 | CC(C)=CCC/C(C)=C\CO | inactive | –
3 | CNS(=O)(=O)c1cc(C(=O)N2CCC(CCN3C4CCC3CC(n3c(C)nc5ccccc53)C4)(c3cccc(F)c3)CC2)c(Cl)cc1F (stereo not given) | inactive | –
4 | O=C(O)CCN(C1(C(=O)NO)CCCC1)S(=O)(=O)c1ccc(Oc2ccc(F)cc2)cc1 | inactive | –
5 | Cc1ccc(S(=O)(=O)O)cc1C | inactive | –
6 | O=C(O)c1cccc(Oc2ccccc2)c1 | inactive | –
7 | CN(C)c1ccc(N=NS(=O)(=O)O)cc1 | inactive | –
8 | O=C(OC[C@H]1O[C@@H](OC(=O)c2cc(O)c(O)c(OC(=O)c3cc(O)c(O)c(O)c3)c2)[C@H](OC(=O)c2cc(O)c(O)c(OC(=O)c3cc(O)c(O)c(O)c3)c2)[C@@H](OC(=O)c2cc(O)c(O)c(OC(=O)c3cc(O)c(O)c(O)c3)c2)[C@@H]1OC(=O)c1cc(O)c(O)c(OC(=O)c2cc(O)c(O)c(O)c2)c1)c1cc(O)c(O)c(OC(=O)c2cc(O)c(O)c(O)c2)c1 | inactive | –
9 | Oc1ccc2c(c1)-c1ccccc1C2 | – | 40.8 µM (active)
10 | COCCOCCOCCOC | inactive | –
11 | CC1(C)C(=O)N(Br)C(=O)N1Br | inactive | –
12 | Fc1ccccc1[C@@H](F)COC1CCC(Nc2ncnc3[nH]ncc23)CC1 (stereo not given in full) | – | 103 µM (active)
13 | CCCCCCCCCCCCCCCO | inactive | –
14 | COc1ccc(-n2nc(C(F)F)cc2-c2ccc(S(C)=O)cc2)cc1 (stereo not given) | inactive | –
15 | CC(C)c1cccc(C(C)C)c1N1C(=O)c2ccc(O)cc2C1=O | – | 76.9 µM (active)
16 | Cc1c(-c2cccnc2)c2ccccc2n1CCCCC(=O)O | inactive | –
17 | Cn1cnc([N+](=O)[O-])c1Sc1ncnc2nc[nH]c12 | inactive | –
18 | CCC(C)(C)C(=O)O[C@H]1C[C@@H](C)C=C2C=C[C@H](C)[C@H](CC[C@@H]3C[C@@H](O)CC(=O)O3)[C@H]21 | inactive | –
19 | O=C(NS(=O)(=O)/C=C/c1ccccc1)c1ccc(F)cc1Cl | inactive | –
20 | COC(=O)c1c(Cl)c(Cl)c(C(=O)OC)c(Cl)c1Cl | inactive | –

Row | SMILES | outcome | AC50
21 | CC(C)CCO | inactive | –
22 | CC1=CC(=O)CC(C)(C)C1 | inactive | –
23 | O=P(OC(CCl)CCl)(OC(CCl)CCl)OC(CCl)CCl | – | 107 µM (active)
24 | CC(O)CN(CCN(CC(C)O)CC(C)O)CC(C)O (stereo not given) | inactive | –
25 | C[C@](N)(Cc1ccc(O)c(O)c1)C(=O)O | inactive | –
26 | O=C(O)c1cccc(N(Cc2cccnc2)c2ccc(OC(F)F)c(OC(F)F)c2)c1 | inactive | –
27 | O=c1[nH]c2ccc(S(=O)CCN3CCC(Cc4ccc(F)cc4)CC3)cc2o1 (stereo not given) | – | 155 µM (active)
28 | CCCCCCCCCCCCc1ccccc1 | inactive | –
29 | O=c1n(CC2CO2)c(=O)n(CC2CO2)c(=O)n1CC1CO1 (stereo not given) | – | 59 µM (active)
30 | O=C(CCCCCCCCc1cccnc1)N1CCC(C=C(c2ccccc2)c2ccccc2)CC1 | – | 2.78 µM (active)
31 | CN(C)c1ccc(Cc2ccc(N(C)C)cc2)cc1 | – | 50.3 µM (active)
32 | CC[C@H]1CC[C@H](NCc2cc3c(cc2OC)[C@H]2C[C@H]2C(=O)N3C)[C@H](c2ccccc2)N1 | – | 114 µM (active)
33 | Cc1[nH]cnc1C[C@H]1CCc2c(C)c3ccccc3n2C1=O | – | 33.9 µM (active)
34 | CC(=O)OCCC(C)C | inactive | –
35 | Cc1ccc(C)c(O)c1 | inactive | –
36 | C=CC(=C)CCC=C(C)C | inactive | –
37 | CCCN(C1CCN(C(=O)C2CCNCC2)CC1)[C@@H]1CCc2ccc(OC)cc2C1 | inactive | –
38 | Cc1ccc(O)cc1 | inactive | –
39 | CCOc1cccc(-n2cc(C(=O)N3CCN(c4cc(C(=O)O)c5ccccc5c4)CC3)nc2-c2ccc(C)cc2)c1 | – | 32.3 µM (active)
40 | Cn1c(=O)cc(Oc2ccc(F)cc2F)c2cnc(NCC(C)(C)O)nc21 | inactive | –

— PubChem BioAssay (EPA / NIEHS)
